For test [1], the system named is Vero E6 infected with SARS-CoV-2. As to the kind of experiment: morphology score (similarity to uninfected cells); higher = more like uninfected cells. The following applies: 24 h.
Test [2] shares this test system. As to the kind of experiment: SARS-CoV-2 infection rate relative to infected DMSO; higher = more infection, active = 60 or less. The note with it: 24 h.

With `COc1ccc2c(NC(=O)Nc3cccc(C(F)(F)F)n3)ccnc2c1` (10 µM), in test [1], the morphology score is -0.049. The SARS-CoV-2 infection rate in test [2] was 101% (inactive).

Take `OC[C@@H](O)[C@@H](O)[C@H](O)[C@@H](O)CO` [sorbitol] (10 µM): the morphology score in test [1] is -0.0534. In addition, the SARS-CoV-2 infection rate in test [2] is 110% (inactive).

The molecule `CC(C)(Sc1cc(C(C)(C)C)c(O)c(C(C)(C)C)c1)Sc1cc(C(C)(C)C)c(O)c(C(C)(C)C)c1` [probucol] (10 µM) gave a morphology score in test [1] of 0.0913. Moreover, the SARS-CoV-2 infection rate in test [2] was 100% (inactive).

The molecule `CCCCCCCCCCCC[N+](C)(C)CCOc1ccccc1` [domiphen] (10 µM) displayed a morphology score in test [1] of 0.0254. Further, the SARS-CoV-2 infection rate in test [2] was 87% (inactive).

The molecule `Cc1ccc(-c2nc3ccc(C)cn3c2CC(=O)N(C)C)cc1` (10 µM) gave a morphology score in test [1] of 0.137. For the same molecule, in test [2], the SARS-CoV-2 infection rate was 98.5% (inactive).

Turning to `Cc1cc(C)c(S(=O)(=O)n2cc(C)cc2C)c(C)c1` (10 µM), the morphology score in test [1] was 0.0664. Moreover, the SARS-CoV-2 infection rate in test [2] is 102% (inactive).

As for `Clc1ccc(CO/N=C(\Cn2ccnc2)c2ccc(Cl)cc2Cl)c(Cl)c1` [oxiconazole] (10 µM), the morphology score in test [1] is -0.0771. Besides, the SARS-CoV-2 infection rate in test [2] was 114% (inactive).

In test [1], `C[C@@H](O[C@H]1OCCN(Cc2n[nH]c(=O)[nH]2)[C@H]1c1ccc(F)cc1)c1cc(C(F)(F)F)cc(C(F)(F)F)c1` [aprepitant] (10 µM) displayed a morphology score of 0.0718. For the same molecule, the SARS-CoV-2 infection rate in test [2] was 108% (inactive).

As for `CCOC(=O)[C@]12CC1/C(=N\O)c1ccccc1O2` (stereo partly specified) (10 µM), the morphology score in test [1] came out at 0.224. For the same molecule, the SARS-CoV-2 infection rate in test [2] is 90.5% (inactive).

In test [1], `O=C(Nc1c(-c2cccs2)nc2ccccn12)c1ccc(Cl)cc1` (10 µM) registered a morphology score of 0.204. Further, the SARS-CoV-2 infection rate in test [2] was 84% (inactive).

In turn, `Cc1c(Cl)cccc1S(=O)(=O)Nc1nc(NCCc2ccccc2)nc2c1CN(Cc1ccccc1)CC2` (10 µM) displayed a morphology score in test [1] of 0.104. The SARS-CoV-2 infection rate in test [2] is 94.5% (inactive).

The molecule `Nc1ccc(C(=O)Oc2ccccc2)c(O)c1` [phenyl-aminosalicylate] (10 µM) came in with a morphology score in test [1] of 0.0987. Moreover, the SARS-CoV-2 infection rate in test [2] is 104% (inactive).

Molecule `CC(=O)[C@]1(O)Cc2c(O)c3c(c(O)c2[C@@H](O[C@H]2C[C@H](N)[C@H](O)[C@H](C)O2)C1)C(=O)c1ccccc1C3=O` [idarubicin] (0.833333 µM) had a morphology score in test [1] of -0.15. The SARS-CoV-2 infection rate in test [2] was 106% (inactive).

For `CCS(=O)(=O)c1cccc(-c2cc(C(=O)NC3CCN(C)CC3)c(C)c3[nH]c4ncc(C)cc4c23)c1` (0.833333 µM), in test [1], the morphology score was found to be 0.14. Besides, the SARS-CoV-2 infection rate in test [2] is 105% (inactive).

Turning to `CC(=O)SCCC(=O)N1[C@H](C)CCC[C@@H]1C(=O)O` [methiopril] (10 µM), the morphology score in test [1] is 0.0927. Besides, the SARS-CoV-2 infection rate in test [2] is 102% (inactive).

`CCOC(=O)C1=C(C)NC(=S)NC1c1cccc(O)c1` (stereo unspecified) [monastrol] (10 µM) came in with a morphology score in test [1] of 0.0534. The SARS-CoV-2 infection rate in test [2] was 93% (inactive).

`Cn1cc(/C=C2\C(=O)Nc3cccnc32)c2ccccc21` (10 µM) registered a morphology score in test [1] of -0.0337. The SARS-CoV-2 infection rate in test [2] was 92.5% (inactive).

On to `COCCNC(=O)Cn1cnc([N+](=O)[O-])n1` [sanazole] (10 µM), for which the morphology score in test [1] worked out at 0.122. Moreover, the SARS-CoV-2 infection rate in test [2] was 93% (inactive).

On to `N[C@@H](Cc1cc(CP(=O)(O)O)cc(-c2ccccc2Cl)c1)C(=O)O` (10 µM), for which, in test [1], the morphology score was 0.0155. Further, the SARS-CoV-2 infection rate in test [2] is 97.5% (inactive).

The molecule `CN(CCOP(=O)(O)O)C(=N)N` [creatinol-phosphate] (10 µM) yielded a morphology score in test [1] of 0.077. For the same molecule, the SARS-CoV-2 infection rate in test [2] is 95.5% (inactive).

For `c1ccc(-c2ccc(C(c3ccccc3)n3ccnc3)cc2)cc1` (stereo unspecified) [bifonazole] (10 µM), the morphology score in test [1] worked out at 0.407. In addition, the SARS-CoV-2 infection rate in test [2] was 79% (inactive).

Turning to `CC1(c2ccccc2)OC(C(=O)O)=CC1=O` (stereo unspecified) [acifran] (10 µM), in test [1], the morphology score was 0.119. In addition, the SARS-CoV-2 infection rate in test [2] was 102% (inactive).

The molecule `C[C@@]12C[C@@]3(O)O[C@@H](O1)[C@]1(COC(=O)c4ccccc4)[C@H]3C[C@@]12O[C@@H]1O[C@H](CO)[C@@H](O)[C@H](O)[C@H]1O` [paeoniflorin] (10 µM) showed a morphology score in test [1] of 0.192. For the same molecule, the SARS-CoV-2 infection rate in test [2] is 92.5% (inactive).

As to `CC(=O)O[C@]1(C(C)=O)CC[C@H]2[C@@H]3C[C@H](C)C4=CC(=O)CC[C@]4(C)[C@H]3CC[C@@]21C` [medroxyprogesterone-acetate] (10 µM), the morphology score in test [1] worked out at 0.153. The SARS-CoV-2 infection rate in test [2] is 105% (inactive).

In test [1], `COc1ccc(-c2cnc3c(-c4cccc5ncccc45)cnn3c2)cc1` (10 µM) registered a morphology score of 0.294. Moreover, the SARS-CoV-2 infection rate in test [2] was 100% (inactive).

For `CCCN(CCC)C(=O)C(CCC(=O)OCCCN1CCN(CCOC(=O)Cc2c(C)n(C(=O)c3ccc(Cl)cc3)c3ccc(OC)cc23)CC1)NC(=O)c1ccccc1` (stereo unspecified) [proglumetacin] (10 µM), the morphology score in test [1] was 0.0923. Further, the SARS-CoV-2 infection rate in test [2] is 99.5% (inactive).

The molecule `CCC[C@H]1C(=O)N2C(N(C)C)=Nc3ccc(C)cc3N2C1=O` [azapropazone] (10 µM) gave a morphology score in test [1] of 0.165. Moreover, the SARS-CoV-2 infection rate in test [2] was 94% (inactive).

As to `COc1cc2c(NC3CCN(C)CC3)nc(N3CCCN(C)CC3)nc2cc1OCCOCCN(C)C` (10 µM), in test [1], the morphology score is 0.108. Further, in test [2], the SARS-CoV-2 infection rate was 110% (inactive).

For the origin of these results see the supplement of paper PMC13380429.
